High-throughput results as filed in PubChem BioAssay.
This is a sample that favours compounds with a hit; in the whole collection about 1.6% have one here.
SSB-PriA inh: inhibitors of Klebsiella pneumoniae PriA binding to SSB C-terminal tail, primary screen, biochemical, AlphaScreen | PriA–SSB C-terminal tail interaction (Klebsiella pneumoniae) | inhibition, % at 33 µM | AlphaScreen SSBct-PriA binding, biotinylated peptide | actives 0.6% (n = 430,000); in the data active means inhibition mostly above about 37%, no sharp cut-off; inactive means mostly below about 20%
PfHsp40 yeast: rescue of yeast from PfHsp40 toxicity, primary screen, S. cerevisiae, ATP luminescence | actives 0.68% (n = 340,000) | S. cerevisiae expressing PfHsp40, growth rescue | growth rescue, % at 12.5 µM; in the data active means growth rescue above about 28%, passing the limit was not always enough;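 further: yeast W303a lacking pdr1 and pdr3 grown in galactose medium; growth measured after three days at 30 °C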
SARS 3CLpro inh: SARS-CoV 3CLpro protease inhibitors, primary screen, biochemical, quenched FRET | recombinant SARS-CoV 3CLpro, quenched FRET peptide cleavage | actives 0.14% (n = 290,000) | inhibition, % at 6 µM; in the data active means inhibition above about 12%
Vc quorum ag: inducers of Vibrio cholerae quorum light production without autoinducers, primary screen, BH1578 luxS cqsA deficient, single point; V. cholerae BH1578 lux reporter, luminescence, 6 h; activation, % at 18.7 µM; actives 0.16% (n = 350,000); AID 588436, 2011; in the data active means activation mostly above about 9.7%, no sharp cut-off
PrP UTR inh: inhibition of PrP 5' UTR reporter expression | cell-based PrP 5' UTR mRNA reporter, plate reader | inhibition, % (concentration not given with the values) | actives 0.35% (n = 340,000) | AID 488862, 2010; in the data active means inhibition above about 52%
PrPC surface inh: inhibitors of human cell surface prion protein PrPC, primary screen, cell-based, TR-FRET. inhibition, % at 13.8 µM. Major prion protein (Homo sapiens), P04156. TR-FRET read-out. AID 720596, 2013. actives 0.43% (n = 370,000); in the data active means inhibition above about 24%
Of the large screens only hits and unclear results are named; the others gave an inactive call; ! = not active in a repeat.

O=c1c2cc(F)ccc2sn1-c1ccc(F)cc1	PfHsp40 yeast 76 (no result: SARS 3CLpro inh, PrPC surface inh)
COc1cccc(-n2nc3c(=S)[nH]nc(C)c3c2C)c1	none
O=S(=O)(Nc1ccc(N=Nc2ccccc2)cc1)c1ccccc1	PfHsp40 yeast 102
CCCCc1c(C)nc2ccc(Br)cc2c1SCCC#N	none (no result: SSB-PriA inh, PfHsp40 yeast, Vc quorum ag, PrP UTR inh, PrPC surface inh)
CCCN1CCCc2cc(CCNS(=O)(=O)c3ccccc3Cl)ccc21	SSB-PriA inh active! (no result: PfHsp40 yeast, SARS 3CLpro inh, Vc quorum ag, PrP UTR inh, PrPC surface inh)
CCOC(=O)N1CCc2c(sc(NC(=O)c3snnc3C)c2C(N)=O)C1	none (no result: PfHsp40 yeast, SARS 3CLpro inh, Vc quorum ag, PrP UTR inh, PrPC surface inh)
Cc1ccc(Cl)cc1NC(=O)CC1CCCCN1S(=O)(=O)c1cccs1 (configuration not stated)	none (no result: PfHsp40 yeast, SARS 3CLpro inh, Vc quorum ag, PrP UTR inh, PrPC surface inh)
CC(=O)N1CCc2c(sc(NC(=O)c3ccnn3C)c2C(N)=O)C1	none (no result: PfHsp40 yeast, SARS 3CLpro inh, Vc quorum ag, PrP UTR inh, PrPC surface inh)
O=C(NCCn1ccnc1-c1ncccn1)Nc1c(F)cccc1F	SSB-PriA inh 86 (no result: PfHsp40 yeast, SARS 3CLpro inh, Vc quorum ag, PrP UTR inh, PrPC surface inh)
CCOC(=O)N1CCN(C(=O)C(=O)Nc2ccc3nc4n(c(=O)c3c2)CCCCC4)CC1	SSB-PriA inh 104.2
CSc1cccc(Nc2ccc(S(=O)(=O)N3CCOCC3)cc2[N+](=O)[O-])c1	SSB-PriA inh 38.4 (no result: SARS 3CLpro inh)
CCC(Cc1c(I)cc(I)c(N)c1I)C(=O)O (configuration not stated)	PfHsp40 yeast 187 (no result: SARS 3CLpro inh)
COc1ccc(S(=O)(=O)Nc2cccc3c2O[C@H](CN(C)C(=O)NC(C)C)[C@@H](C)CN([C@H](C)CO)C3=O)cc1	SSB-PriA inh 99.1 (no result: SARS 3CLpro inh)
COc1ccc(-n2sc3ccc(F)cc3c2=O)cc1	PfHsp40 yeast 125 (no result: SARS 3CLpro inh)
O=C(Cc1csc2nc(-c3ccccc3)cn12)Nc1ccc2c(c1)OCCO2	SSB-PriA inh 44.0 (no result: PfHsp40 yeast, SARS 3CLpro inh, Vc quorum ag, PrP UTR inh, PrPC surface inh)
Cc1ccc(-n2nnnc2SC(C)C(N)=O)c(C)c1 (configuration not stated)	Vc quorum ag 16.7
CCOC(=O)C1CCCN(C(=O)C(=O)c2c(C)n(C)c3ccccc23)C1 (configuration not stated)	none (no result: PfHsp40 yeast, SARS 3CLpro inh, Vc quorum ag, PrP UTR inh, PrPC surface inh)
c1cnc2c(c1)c1nccnc1c1cccnc12	SSB-PriA inh 114.0 (no result: PfHsp40 yeast, SARS 3CLpro inh, Vc quorum ag, PrP UTR inh, PrPC surface inh)
Cc1cc(C)c(-c2noc(C(=O)OC(C)(C)C)c2C(=O)OC(C)(C)C)c(C)c1	Vc quorum ag 51.3
COc1cccc2c1C(=N)c1c(O)c3c(c(O)c1C2=O)CC(O)(C(C)=O)CC3OC1CC(N)C(O)C(C)O1 (configuration not stated)	SSB-PriA inh 85.2 (no result: SARS 3CLpro inh, PrPC surface inh)
O=C(NCc1ccc2c(c1)OCO2)C(=O)NCC1CCCO1 (configuration not stated)	none
CCOC(=O)c1ccc(N2C(=O)CC(N(C)CCc3ccc(OC)c(OC)c3)C2=O)cc1 (configuration not stated)	PfHsp40 yeast 557.8
O=[N+]([O-])c1ccc(N/N=C2\CC3CC=CC23)c([N+](=O)[O-])c1 (configuration not stated)	none (no result: SSB-PriA inh)
COc1ccccc1NC(=O)NCCc1ccc2c(c1)CCCN2C	SSB-PriA inh 56.0 (no result: PfHsp40 yeast, SARS 3CLpro inh, Vc quorum ag, PrP UTR inh, PrPC surface inh)
CC12CCC(C(=O)O)(C(=O)C1=O)C2(C)C (configuration not stated)	none (no result: PfHsp40 yeast, SARS 3CLpro inh, Vc quorum ag, PrP UTR inh, PrPC surface inh)
O=C(NCc1nnc(SCC(=O)N2CCOCC2)o1)c1ccccc1F	none
O=C(CCS(=O)(=O)Cc1ccccc1)Nc1nnc(-c2cccs2)o1	none (no result: PfHsp40 yeast, SARS 3CLpro inh, Vc quorum ag, PrP UTR inh, PrPC surface inh)
CC(C)(C)c1coc(N)c1C#N	none (no result: PfHsp40 yeast, SARS 3CLpro inh, Vc quorum ag, PrP UTR inh, PrPC surface inh)
Cn1cncc1C#Cc1ccc2cc(CCO)oc(=O)c2c1	PfHsp40 yeast 67.0 (no result: SARS 3CLpro inh)
O=[N+]([O-])c1ccc(NN=C2CC3CC=CC23)c([N+](=O)[O-])c1 (configuration not stated)	SSB-PriA inh 52.1 (no result: PfHsp40 yeast, SARS 3CLpro inh, Vc quorum ag, PrP UTR inh, PrPC surface inh)
Nc1nonc1C(=O)N/N=C/c1cc(Br)ccc1O	PfHsp40 yeast 167.9 (no result: SSB-PriA inh, Vc quorum ag)
Nc1ccccc1-c1n[nH]c(-c2ccccn2)n1	SSB-PriA inh 107.0 (no result: PfHsp40 yeast, SARS 3CLpro inh, Vc quorum ag, PrP UTR inh, PrPC surface inh)
NS(=O)(=O)c1ccc(NC(=O)CSc2ncnc3ccccc23)cc1	none
CC(=O)c1cnc(Nc2ccccc2)s1	none
O=C(NC1CCCCC1)N(Cc1cnc2ccccn12)c1ccccc1	none (no result: PfHsp40 yeast, SARS 3CLpro inh, Vc quorum ag, PrP UTR inh, PrPC surface inh)
ClC1(Cl)CC1CSc1cccc2cccnc12 (configuration not stated)	SSB-PriA inh 128.0 (no result: PfHsp40 yeast, SARS 3CLpro inh, Vc quorum ag, PrP UTR inh, PrPC surface inh)
NC(=O)c1ccnc2c(O)cccc12	SSB-PriA inh 41 (no result: SARS 3CLpro inh)
COc1ccc(F)cc1S(=O)(=O)N(Cc1cccs1)C1CCOCC1	none (no result: PfHsp40 yeast, SARS 3CLpro inh, Vc quorum ag, PrP UTR inh, PrPC surface inh)
CC(C)(C)c1ccc(C=NOCC(=O)NCc2ccc(F)cc2)cc1	none (no result: PfHsp40 yeast, SARS 3CLpro inh, Vc quorum ag, PrP UTR inh, PrPC surface inh)
OCc1cnc(SCc2ccc(Cl)c(Cl)c2)n1Cc1ccc2c(c1)OCO2	none (no result: PfHsp40 yeast, SARS 3CLpro inh, Vc quorum ag, PrP UTR inh, PrPC surface inh)
CCSc1ccccc1C(=O)Nc1cnc2ccnn2c1	none (no result: PfHsp40 yeast, SARS 3CLpro inh, Vc quorum ag, PrP UTR inh, PrPC surface inh)
Cc1ccc(C(=O)NC(CCc2ccccc2)C(=O)O)cc1 (configuration not stated)	none (no result: SARS 3CLpro inh)
O=C(/C=C/c1ccccc1)c1cc(Br)ccc(=O)c1O	PfHsp40 yeast 332 (no result: Vc quorum ag)
O=C(Nc1ccc(Cl)cc1)C1CCCC1	none
COc1ccccc1OCC(=O)NCCc1ccc2c(c1)CCCN2C	SSB-PriA inh 45.0 (no result: PfHsp40 yeast, SARS 3CLpro inh, Vc quorum ag, PrP UTR inh, PrPC surface inh)
COc1cccc2cc(C(=O)NCCn3ccnc3-c3ncccn3)oc12	SSB-PriA inh 46 (no result: PfHsp40 yeast, SARS 3CLpro inh, Vc quorum ag, PrP UTR inh, PrPC surface inh)
O=S(=O)(Nc1cccc(C(F)(F)F)c1)c1cccc(F)c1	none (no result: PfHsp40 yeast, SARS 3CLpro inh, Vc quorum ag, PrP UTR inh, PrPC surface inh)
Cc1cccc(NC(=S)N/N=C/c2ccc([N+](=O)[O-])s2)c1	PfHsp40 yeast 56 (no result: SSB-PriA inh)
C[C@H](CO)N1C[C@H](C)[C@@H](CN(C)Cc2ccc(C(=O)O)cc2)Oc2ccc(NS(=O)(=O)c3cn(C)cn3)cc2C1=O	none (no result: SARS 3CLpro inh)
CS(=O)(=O)c1ccc(CCC(=O)N[C@H]2CCN(c3ccc(C(F)(F)F)cn3)C2)cc1	none (no result: PfHsp40 yeast, SARS 3CLpro inh, Vc quorum ag, PrP UTR inh, PrPC surface inh)
CC(=O)c1c(O)n(-c2cccc(Cl)c2)c(=O)[nH]c1=O (tested in a mixture with another compound)	none (no result: SSB-PriA inh)
Cc1cccc(-n2ncc3c(=O)n4c(nc32)SCC4CC(=O)NCc2ccco2)c1 (configuration not stated)	none (no result: PfHsp40 yeast, SARS 3CLpro inh, Vc quorum ag, PrP UTR inh, PrPC surface inh)
CCCN(CCC)c1ccc(C(=S)N2CCOCC2)cc1	SSB-PriA inh 37 (no result: PfHsp40 yeast, SARS 3CLpro inh, Vc quorum ag, PrP UTR inh, PrPC surface inh)
CC(=O)NC1C(=O)N(CCN2CCOCC2)c2ccc(Cl)cc21 (configuration not stated)	SARS 3CLpro inh 13.0
O=[N+]([O-])c1cc(C(F)(F)F)ccc1NCCc1c[nH]c2ccc(O)cc12	PfHsp40 yeast 484.1
